In all, about 320,000 compounds went through this assay and about 2,100 (0.66%) were called active. Roughly 53% stayed inconclusive and do not appear here. Calls follow the shape of the dose curve; as a rule, active = well fitted inhibition curve with a large enough effect in the signal ratio, with a control signal flat (not every such curve was filed as active); inconclusive = small, poorly fitted or top-dose-only effect, or effect the other way, or a change in a side signal; inactive = flat fitted curve, though single readings scatter; the % refers to the signal ratio. This excerpt belongs to a sample that is enriched for actives.
Potency is read from the fitted curve at half-maximal effect.

The nature of the experiment: qHTS Assay for Lipid Storage Modulators in Drosophila S3 Cells.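 As to cell number change: cells counted by Cell Tracker Red CMTPX staining in the red channel.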 The conditions noted are these: BODIPY lipid droplet fluorescence, 18-24 h, cells fed with added oleic acid; cell number change: measured here: cell count max response; series mostly up to 46.1 µM. The procedure, abridged: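 Drosophila S3 cells got compounds at several concentrations plus oleic acid (400 uM solution). Laser-scanning cytometry with 488 nm excitation read lipid droplets at 500-530 nm and cells at 575-640 nm. Percent activity was relative to 20 uM Triacsin C.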
`CC(C)NC(=O)c1ccccc1NC(=O)CS(=O)(=O)Cc1ccccc1`: the Potency entry is “inactive” and the cell number change was 14.5%.
As for `CCC(C)Sc1ccc([C@H]2N[C@@](Cc3ccccc3)(C(=O)OC)[C@H]3C(=O)N(C)C(=O)[C@@H]23)cc1` (stereo not given in full), the Potency result is “inactive” and the cell number change came to 17.3%.
The matching figures for `CC(=O)Nc1cccc(C(=O)/C=C/c2ccc(/C=C/C(=O)c3cccc(NC(C)=O)c3)cc2)c1`: 8.2 µM (active) and -12.7%.
In the case of `CCc1ccc(CN(C)C(=O)c2cc(COc3cccc4cnccc34)on2)cc1`, the Potency result was “inactive” and the cell number change worked out at 14.5%.
The matching figures for `C/C(=N\NC(=O)c1cccc(S(=O)(=O)N2CCOCC2)c1)c1ccc(OC(F)F)cc1`: “inactive” and 8.64%.
In the case of `CC1(C)Cc2c(sc3ncnc(NN)c23)CO1`, the Potency entry was “inactive” and the cell number change is 28.8%.
Take `O=C(COC(=O)c1c2c(nc3ccccc13)/C(=C\c1cccs1)CCC2)Nc1ccccc1Cl`: the Potency was 0.58 µM (active) and the cell number change is -12.6%.
In the case of `Cc1cc(=O)oc2cc(OCC(=O)OCC(=O)Nc3ccc(C(N)=O)cc3)ccc12`, the Potency entry is “inactive” and the cell number change stood at 4.9%.
Regarding `O=C(/C=C/c1ccccc1)NC(NC(=S)Nc1cccc(O)c1)C(Cl)(Cl)Cl` (stereo not given), the Potency entry was “inactive” and the cell number change was 11.8%.
The matching figures for `O=C1C(=O)c2ccccc2C(O)=C1C1CCC(c2ccc(Cl)cc2)CC1` (stereo not given): 4.11 µM (active) and -0.693%.
The matching figures for `COc1ccccc1CNC(=O)C1CCCN(S(=O)(=O)c2cnc[nH]2)C1` (stereo not given): “inactive” and 23%.
The matching figures for `NC(=O)c1ccc(Oc2ccc(Cl)cc2)c([N+](=O)[O-])c1`: “inactive” and 18.1%.
Consider `COc1ccc2c(COC(=O)CNS(=O)(=O)c3ccc(C)c(C)c3)cc(=O)oc2c1`, for which the Potency entry is “inactive”.
With `Cn1c(C(=O)NCCC2=CCCCC2)cc2c(=O)n3ccccc3nc21`, the Potency result is “inactive”.
For the molecule `CN(CC(=O)Nc1c(Cl)cccc1Cl)C(=O)c1ccncc1`, the Potency entry is “inactive” and the cell number change is 22.3%.
Take `CCCNC(=O)Cn1c(=O)n(CC(=O)N2CCCCC2)c(=O)c2sccc21`: the Potency result is “inactive” and the cell number change came to -0.943%.
Consider `NC(=O)c1ccc(NC(=O)C#Cc2ccccc2)cc1`, for which the Potency result is “inactive”.
Same read-out and setting: for `CCOC(=O)c1nc(C)n(-c2ccc(Cl)cc2Cl)n1` the value was “inactive”.
`CC1=CC(C)C2C(=O)N(O)C(=O)C2C1` (stereo not given): the Potency is 20.6 µM (active) and the cell number change was -17.9%.
The matching figures for `CCC(C)[C@H](NC(=O)NCCCN1CCOCC1)C(=O)OC` (stereo not given in full): “inactive” and 4.55%.
The matching figures for `CC(=O)Nc1ccc(C(=O)NC(CC(=O)O)c2ccc(Cl)cc2)cc1` (stereo not given): 20.6 µM (active) and -19.4%.
The matching figures for `C[C@H](NC(=O)CCn1nnc2ccccc2c1=O)C(=O)O`: “inactive” and -17.6%.
Take `O=c1ccn(Cc2ccccc2)c2ccccc12`: the Potency result is “inactive” and the cell number change worked out at -20.5%.
For `COc1ccc(OC)c(CN2CCN(C(=O)CNC(=O)c3ccc(C(C)(C)C)cc3)CC2)c1`, in that order: 1.46 µM (active) and -27.4%.
The matching figures for `COc1cc(NC(=S)NCc2cccnc2)cc(OC)c1OC`: “inactive” and 5.48%.
On to `CCOC(=O)C1=C(C)NC(=O)NC1c1cccc(O)c1` (stereo not given), for which the Potency was 20.6 µM (active) and the cell number change was 0.128%.
For `CCCS(=O)(=O)c1nc(S(=O)(=O)c2ccc(C)cc2)c(NCCCN(C)C)s1`, in that order: “inactive” and 6.73%.
For `CCN(CC)S(=O)(=O)c1ccc(F)cc1`, in that order: “inactive” and 12.5%.
As to `Fc1cccc(Cl)c1Cn1nnc2c(NCc3ccccn3)ncnc21`, the Potency result is “inactive” and the cell number change is -17.4%.
The matching figures for `Cc1ccc(NS(=O)(=O)c2cc(C(=O)O)ccc2Cl)cc1`: 2.31 µM (active) and -3.53%.
For `O=C1[C@@H]2Cc3c([nH]c4ccccc34)C(c3ccccc3)N2C(=O)CN1C1CC1` (stereo not given in full), in that order: 4.11 µM (active) and -19.8%.
`Cc1ccnc(NC(=O)CCC(=O)N(CC(=O)NCc2ccccc2)Cc2ccccc2)c1`: the Potency entry is “inactive” and the cell number change came to 14.2%.
For `CCC1Oc2ccccc2N(CC(=O)NC2CCCCC2C)C1=O` (stereo not given), in that order: 29.1 µM (active) and -4.58%.
For `CN1CCN(c2ccc(NC(=O)c3ccc(-c4cccc([N+](=O)[O-])c4)o3)cc2)CC1`, in that order: “inactive” and 17.7%.
The matching figures for `COc1ccc2cc(CCNC(=O)c3cccc([N+](=O)[O-])c3)c(=O)[nH]c2c1`: “inactive” and 9.49%.
`CC1CC(C)CN(CCCNC(=O)c2ccc(N3CCCC3=O)cc2)C1` (stereo not given): the Potency result was “inactive” and the cell number change was -12.7%.
For `CCC(C)c1ccc(OCCN2CCCC2)cc1` (stereo not given), the Potency is 23.1 µM (active) and the cell number change is 7.66%.
For `CCc1ccccc1N(CC(=O)NCC1CCCO1)C(=O)CCC(=O)Nc1cc(C)on1` (stereo not given), the Potency is 25.9 µM (active) and the cell number change was 7.08%.
The matching figures for `Cc1cc(=O)[nH]c(SCC(=O)N2CCCCC2)n1`: “inactive” and 4.95%.
For `COc1ccc(CCNC(=O)/C=C/c2ccc(OC)c(S(=O)(=O)N3CCOCC3)c2)cc1`, in that order: “inactive” and 7.46%.
The matching figures for `O=C(COC(=O)c1ccc(Br)o1)NCCc1ccccc1`: “inactive” and 14.1%.
On to `CCOc1ccc(S(=O)(=O)N2CCCC(C(=O)N3CCOCC3)C2)cc1C` (stereo not given), for which the Potency was 2.31 µM (active) and the cell number change was -23.5%.
For `N/C(=N\OC(=O)Cc1ccccc1[N+](=O)[O-])c1cccc(Br)c1`, in that order: “inactive” and -2.3%.
Consider `CC1(C)CC(=O)C(C=NCCN2CCN(CCc3ccccc3)CC2)=C(O)C1`, for which the Potency entry was “inactive”.
With `CCc1ccc(CN(C)C(=O)c2cc(=O)c3ccccc3o2)cc1`, the Potency entry was “inactive”.
Turning to `O=C(CN(c1ccc(F)cc1)S(=O)(=O)c1ccccc1)NC1CC2CCC1C2` (stereo not given), the Potency result is “inactive” and the cell number change is 10.7%.
For `CS(=O)(=O)c1ccc(C(=O)Nc2cccc(-c3nc4ccccc4[nH]3)c2)cc1`, in that order: “inactive” and 3.88%.
`Cc1ccc(NC(=O)Cn2nc(-c3ccccc3)nc2-c2ccccc2)c(C)c1`: the Potency entry was “inactive” and the cell number change was -8.2%.
Turning to `Cc1ccc(S(=O)(=O)N2CCN(C(=O)CSc3ccc(Cl)cc3)CC2)cc1`, the Potency result is “inactive” and the cell number change was found to be -6.45%.
Turning to `CN(C)S(=O)(=O)c1ccc(C(=O)Nc2ccc(S(=O)(=O)NC3=NCCCCC3)cc2)cc1`, the Potency result was “inactive”.
As for `Cc1cc(N2CCN(S(=O)(=O)Cc3ccccc3)CC2)n2ncnc2n1`, the Potency entry was “inactive”.
Regarding `Cc1cc(C)nc(SCC(=O)c2ccc([N+](=O)[O-])cc2)n1`, the Potency entry is “inactive”.
For `CSc1ncccc1C(=O)Nc1cccc(S(=O)(=O)N2CCCCC2)c1`, the Potency is 16.4 µM (active) and the cell number change is 0.775%.
The matching figures for `COC(=O)c1ccncc1C(=O)Nc1ccc(Oc2ncc(C(F)(F)F)cc2Cl)cc1`: “inactive” and -10.1%.
As to `CCOc1ccc(N(CC(=O)N2CCCCCC2)S(C)(=O)=O)cc1`, the Potency result was “inactive”.
As to `CC(=O)Nc1cccc(/C(C)=N/NC(=O)c2ccc(NS(=O)(=O)c3cccs3)cc2)c1`, the Potency result is “inactive” and the cell number change was 10.3%.
Turning to `CC1CCN(Cc2cc(=O)oc3ccc4ccccc4c23)CC1`, the Potency entry was “inactive” and the cell number change is 16.9%.
For `COC(=O)CC1C(=O)NC2CCCCC2N1C(=O)c1ccccc1` (stereo not given), in that order: “inactive” and -6.42%.
Take `Cc1ccn2c(C(=O)NNC(=O)Nc3ccc(Cl)cc3)c(C)nc2c1`: the Potency entry was “inactive” and the cell number change is -7.08%.
The matching figures for `COc1cc(CN2CCC(Cc3ccccc3)CC2)c([N+](=O)[O-])cc1OC`: “inactive” and 21.3%.

(Values after PubChem BioAssay AID2685 (National Center for Advancing Translational Sciences (NCATS), 2010).)
